High-throughput results from PubChem.
The list is not random: actives were taken first. Their share in the collection is about 14%.
HCMV inh: human cytomegalovirus inhibition | activity change, negative = inhibition, % at 57.5 µM | HFF cells, HCMV-luciferase reporter, 72 h; active compounds read low | 4.5% of 410,000 active; in the data active = activity change below about -60%; inconclusive = no clear call, values can overlap the other calls; inactive = above about -39%
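Human foreskin fibroblasts infected with luciferase-reporter HCMV at MOI 1 PFU/cell, compounds at two doses. Luciferase measured 72 h post infection; normalized to buffer-only basal and Salinomycin (10uM) controls.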
Pf growth 96h: P. falciparum growth inhibition at 96 hour, primary screen for plastid delayed-death inhibitors; P. falciparum luciferase reporter growth, 96 h; Potency, µM (highest dose often 28.7 µM), hits mostly inhibitors; 6.9% of 320,000 active
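Readout is luminescence from an integrated firefly luciferase in P. falciparum. Red cells, 2% hematocrit and 0.05% parasitemia final, were cultured with compound through two parasite generations (96 hours) at 37 C, 5% CO2.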
Pf growth 48h: inhibits P. falciparum growth in the first generation, 48 h; P. falciparum luciferase growth in erythrocytes, 48 h; Potency, µM (series often up to 28.7 µM), usual class: inhibitors; 5.9% of 310,000 active; AID 504832
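Compounds are pin-transferred into medium, infected erythrocytes (2% hematocrit, 0.1% parasitemia final) are added, and plates sit one parasite generation at 37 C in 5% CO2. Detection reagent is then added and luminescence measured.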
Lassa entry inh: inhibitors of Lassa virus binding or cell entry. Lassa virus pseudotype entry inhibition, cell reporter. Potency, µM (highest dose often 37.9 µM), actives largely listed as inhibitors. 1.2% of 300,000 active; calls by dose curve; tested in HEK293 cells; also: nearly all actives have a fitted effect of over 50% in size
HCV inhibitor: HCV inhibition. Huh7.5.1 HCVcc-Cre infection, luciferase reporter, 44 h. Potency, µM (top dose mostly 41.8 µM), usual class: inhibitors. 3.4% of 340,000 active. AID 651820
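Reporter virus HCVcc-Cre (~0.5 moi) infects cells exposed to compound; seeding density 1,000 cells/well with 4 h settling beforehand. Luminescence, 15 sec read, taken 44 h post-infection following a 15 min RT substrate incubation.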
MARV entry inh: inhibitors of Marburg virus binding or cell entry | Marburg virus pseudotyped entry inhibition, cell reporter | Potency, µM (titrated, usually from 37.8 µM), actives largely listed as inhibitors | 1.8% of 300,000 active | AID 540276; calls by dose curve; tested in HEK293 cells
A number is an active result; . = inactive; ? = inconclusive; / = no result shown; + = active, no number. Unless noted, calls follow the shape of the dose curve; as a rule, active = well fitted inhibition curve with a large enough effect; inconclusive = small, poorly fitted or top-dose-only effect, or another doubt; inactive = no such curve, though single readings can be large or run the other way.

SMILES | HCMV inh | Pf growth 96h | Pf growth 48h | Lassa entry inh | HCV inhibitor | MARV entry inh
CCN(c1ccccc1)c1ncnc2c1cnn2-c1ccc(C)cc1C | . | / | / | ? | / | /
O=C1c2ccccc2C(=O)N1CCCc1nc2ccccc2c(=O)n1CCCn1ccnc1 | . | 1.85µM | . | . | . | .
CCC(C)NC(=O)c1cc(OC)c(OC)c(OC)c1 (stereo not drawn) | . | 2.3µM | . | . | . | .
O=C(c1ccco1)N1CCN(C(=O)C2CCCc3c2[nH]c2ccc(Cl)cc32)CC1 (stereo not drawn) | . | / | ? | 4.5µM | ? | 2.8µM
CCc1ccccc1NC(=O)CSc1nc2c(c(=O)[nH]1)CN(Cc1ccccc1OC)CC2 | . | / | / | . | / | .
O=C(Nc1ccc2c(c1)OCO2)C1C=CC(Br)O1 (stereo not drawn) | / | / | / | / | / | .
CCCc1nc2ccccc2c(C(=O)OCC(=O)Nc2cccc(S(=O)(=O)N3CCOCC3)c2)c1CC | . | 7.38µM | ? | 18.3µM | 8.91µM | ?
CC(C)(C)NC(=O)C(=O)NC(=O)c1c(F)cccc1Cl | . | . | . | . | . | .
CC(=O)c1cccc(Nc2nc(-c3ccccc3)cs2)c1 | . | ? | . | ? | 2.5µM | ?
CC1CCCN(Cc2c(O)ccc3c(=O)c(-c4nc5ccccc5s4)c(N)oc23)C1 (stereo not drawn) | . | 0.0657µM | 0.0738µM | ? | ? | ?
CCOc1cccc(CN2CCC(n3nccc3NC(=O)CCCc3ccccc3)CC2)c1 | . | ? | 10.4µM | / | ? | /
O=C(Nc1cccc(-c2csc(Nc3cccc(C(F)(F)F)c3)n2)c1)c1ccccc1 | . | ? | 12µM | / | ? | /
O=C(CSc1cn(CC(=O)N2CCCCC2)c2ccccc12)Nc1ccccc1F | ? | / | / | . | / | /
CCCCOC(=O)c1ccc(NC(=O)Cc2coc3ccc(C(C)C)cc23)cc1 | . | / | / | . | / | ?
C#Cc1ccc([C@H]2C=C(C(=O)O)O[C@@H](OCCCCO)C2)cc1 | . | / | / | / | . | /
O=C(NCc1cccnc1)c1ccc(-c2cc3ccccc3oc2=O)cc1 | -66 | ? | . | / | ? | /
O=C(c1ccccc1)c1ccc(OCCn2cnc3ccccc3c2=O)cc1 | . | . | . | 25µM | . | .
Cc1ccc(N2CCN(C(=O)Nc3cccc([N+](=O)[O-])c3)CC2C)cc1 (stereo not drawn) | -64.8 | ? | ? | ? | . | ?
O=C(Cc1ccc([N+](=O)[O-])cc1)Nc1cc(C(F)(F)F)cc(C(F)(F)F)c1 | . | 15µM | . | ? | . | ?
O=C(N/N=C/c1ccc(OC(F)F)cc1)c1ccc(CSc2nc3ccccc3[nH]2)cc1 | . | 13.1µM | . | ? | . | .
CC(=O)c1sc(NC(=O)C=C(C)C)nc1C | -69 | / | . | . | . | .
Cc1nnc(Cc2ccco2)c2n[nH]c(C)c12 | . | / | / | / | / | /
CC(=O)NCCNc1nc2c(-c3cccc(C)c3)nnn2c2ccccc12 | . | ? | . | / | 14µM | /
CCCC(=O)Nc1nc(C)c(C(C)=O)s1 | . | . | . | . | . | ?
O=S(=O)(c1ccccc1)c1nc(-c2ccco2)oc1NCc1ccccc1 | . | 8.3µM | / | . | . | .
SMILES | HCMV inh | Pf growth 96h | Pf growth 48h | Lassa entry inh | HCV inhibitor | MARV entry inh
COc1ccc2nc(NC(=O)C3CC(=O)N(c4ccc5c(c4)OCCO5)C3)sc2c1 (stereo not drawn) | . | ? | ? | . | . | .
Cc1ccc(S(=O)(=O)NCC(=O)N(CC(=O)NCc2ccc(F)cc2)CC2CCCO2)cc1 (stereo not drawn) | . | ? | . | . | . | .
COc1ccc(NC(=O)Cn2nnc(-c3ccccc3)c2COc2ccc(C(C)=O)cc2)cn1 | . | / | / | / | / | /
CN1c2ccccc2SC2C(c3ccccc3)=NOC21 (stereo not drawn) | . | / | / | / | / | /
COC(=O)[C@@]12CCCCN1[C@H](c1ccc(-c3ccc(C(C)=O)cc3)cc1)[C@H]1C(=O)N(C)C(=O)[C@H]12 | . | . | ? | / | . | /
CCc1cccc2c1NC(=O)C21N2CCCC2C(C(=O)c2ccc3ccccc3c2)C12C(=O)Nc1ccccc12 (stereo not drawn) | -93 | ? | ? | ? | ? | 10µM
O=C(CCc1ccccc1)Nc1ccc(S(=O)(=O)N2CCCC2)cc1 | . | 8.28µM | ? | / | . | /
COCCOC(=O)C1=C(C)NC(=O)NC1c1cn(-c2ccccc2)nc1-c1cccs1 (stereo not drawn) | . | . | . | . | . | .
Cc1cc(NC(=O)CCN2C(=O)C3C4CCC(C4)C3C2=O)c(C)cc1Br (stereo not drawn) | -107 | ? | . | . | ? | .
CCC(O)C1CCN(Cc2cn(Cc3ccccc3)nc2-c2cc3ccccc3o2)CC1 (stereo not drawn) | -61 | . | 5.2µM | / | ? | /
O=C(COc1ccccc1)N/N=C/c1cc2c(cc1[N+](=O)[O-])OCO2 | . | ? | / | . | . | .
CCOc1ccccc1NC(=O)CCn1c(=O)oc2ccccc21 | . | 6.6µM | . | . | . | .
COc1cccc(N2CCN(c3c4c(nc5nncn35)CCC4)CC2)c1 | -94.7 | / | / | . | / | ?
CC(C)(C)n1nnnc1C(c1ccc(C(F)(F)F)cc1)N(Cc1ccc(F)cc1)Cc1ccco1 (stereo not drawn) | . | . | 1.85µM | ? | . | ?
Cc1ccc(/C=N/NC(=O)C2COc3ccccc3O2)s1 (stereo not drawn) | -75.8 | . | . | ? | . | ?
CCNC(=O)CN(c1ccc(F)cc1)S(=O)(=O)c1ccc2c(c1)OCCO2 | . | . | . | ? | . | .
Cc1cc2[nH]c(=O)c(=O)[nH]c2cc1S(=O)(=O)NCc1ccc(Cl)cc1 | / | 13µM | . | / | . | /
CC(C)NC(=O)C1CCN(c2nc3ccccc3nc2C(F)(F)F)CC1 | . | / | / | . | / | /
CCCNC(=O)c1cnc2c(-c3ccc(OCC)c(OCC)c3)c(C)nn2c1-c1ccccc1 | . | / | / | . | / | /
C=CCNC(=S)N/N=C/c1ccc(N(CC)Cc2ccccc2)cc1 | . | . | 6.6µM | 16µM | ? | 12µM
Cc1cc(=O)oc2cc(OCC3CC(c4ccc(Cl)cc4)=NO3)ccc12 (stereo not drawn) | . | / | . | . | . | .
COCCn1c(-c2ccc(OC)cc2)cnc1SCC(=O)Nc1ccc(OC)cc1OC | . | . | ? | ? | . | ?
O=C(Nc1nc2cc3c(cc2s1)OCCO3)C1=COCCO1 | + | . | . | / | . | /
Cc1ccc(-n2nc(C)c(NC(=O)CCl)c2C)cc1 | -100.6 | . | 3.7µM | 10µM | ? | ?
CCCCNC(=O)c1nc2cc(C)c(C)cc2nc1-c1ccc2c(c1)OCO2 | . | / | / | / | / | /
SMILES | HCMV inh | Pf growth 96h | Pf growth 48h | Lassa entry inh | HCV inhibitor | MARV entry inh
CCOc1ccc2nc3c(cc2c1)CN(CCOC)C(=NC)S3 | . | 2.1µM | ? | . | . | .
O=C(C1CCCCC1)N1C[C@@H](n2cc(-c3ccc(F)cc3)nn2)[C@@H](O)C[C@@H]1c1ccccc1 | / | / | / | . | / | /
Cc1ccc(CCNC(=O)CNC(=S)N(Cc2ccccc2)Cc2cccnc2)cc1 | . | . | ? | ? | ? | ?
CC(C)(O)C(=O)NNC(=S)Nc1cccc(C(F)(F)F)c1 | . | 11.7µM | . | / | . | /
N=c1c2c(ncn1CCCO)Oc1c(ccc3ccccc13)C2c1ccccc1 (stereo not drawn) | . | ? | ? | / | 11.2µM | /
COc1cccc(CNC(=O)c2cccc(NC3=NC4CS(=O)(=O)CC4S3)c2)c1 (stereo not drawn) | . | . | . | / | . | /
Cc1cccc(OCC(=O)NC2CCCCCC2)c1C | ? | ? | . | . | . | ?
